Assay outcomes from PubChem BioAssay.
In the library only some 12% were active in any assay of this set; here they are far more common.
SARS PLpro yeast – SARS-CoV PLP inhibition in yeast; S. cerevisiae expressing SARS-CoV PLpro, growth rescue; Potency, µM (titrated, usually from 32.9 µM), for the others: at the top dose activity, positive = growth rescue, most hits filed as activators; 330,000 tested, 0.19% active; calls by dose curve; note: 0% is about no effect; nearly all actives have a fitted effect of over 55% in size
Pf growth 96h – P. falciparum growth inhibition at 96 hour, primary screen for plastid delayed-death inhibitors; P. falciparum luciferase reporter growth, 96 h; Potency, µM (highest dose often 28.7 µM), for inactives: at the highest dose activity change, negative = inhibition, usual class: inhibitors; 320,000 tested, 6.9% active; AID 504834; note: % is set by controls: 0 for no effect and ±100 for the full control effect
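Erythrocytes infected with luciferase-expressing P. falciparum were dispensed at 2% hematocrit and 0.05% parasitemia (final), then incubated with compounds 96 hours at 37 C in 5% CO2. Luminescence after detection reagent addition reported growth.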
Pf growth 48h – inhibits P. falciparum growth in the first generation, 48 h | P. falciparum luciferase growth in erythrocytes, 48 h | Potency, µM (top dose mostly 28.7 µM), for inactives: at the highest dose activity change, negative = inhibition, usual class: inhibitors | 310,000 tested, 5.9% active; note: % is set by controls: 0 for no effect and ±100 for the full control effect
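Cell-based growth assay: transgenic P. falciparum expressing firefly luciferase, cultured in red cells within RPMI 1640 containing 0.5% w/v Albumax, 24 mM bicarbonate and gentamycin. A drop in luciferase activity indicates inhibition.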
AmpC inh detg – AmpC beta-lactamase inhibition with detergent present | 370,000 tested, 0.041% active | Potency, µM (top dose mostly 114 µM), for inactives: top-dose activity change, negative = inhibition, usual class: inhibitors | AmpC hydrolysis of nitrocefin, absorbance 480 nm, 0.01% Triton | AID 485294;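 note: 0% = no-compound wells and -100% = no-enzyme wells; nearly all actives have a fitted effect of over 25% in size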
Target sequence (P00811 whole entry, looked up): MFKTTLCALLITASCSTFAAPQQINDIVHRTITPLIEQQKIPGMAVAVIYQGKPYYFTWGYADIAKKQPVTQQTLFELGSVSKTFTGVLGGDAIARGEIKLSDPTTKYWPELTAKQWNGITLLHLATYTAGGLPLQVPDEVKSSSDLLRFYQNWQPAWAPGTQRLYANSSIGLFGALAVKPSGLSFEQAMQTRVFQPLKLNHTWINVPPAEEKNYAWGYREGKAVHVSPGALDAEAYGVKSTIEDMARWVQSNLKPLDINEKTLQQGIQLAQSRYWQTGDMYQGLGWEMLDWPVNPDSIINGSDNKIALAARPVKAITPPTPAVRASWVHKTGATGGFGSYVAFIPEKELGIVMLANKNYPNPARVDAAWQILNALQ
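AmpC (5.3 nM in the dispensed reagent) in 20 mM phosphate pH 7.0 with 0.01% (detergent screen) or 0.0001% Triton X-100 was preincubated with compounds for 15 min at room temperature. Nitrocefin was then added from an 800 uM solution, and hydrolysis was followed at 480 nm.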
Sm TGR inh – S. mansoni TGR enzyme inhibition; Potency, µM (top dose mostly 114 µM), for inactives: top-dose activity change, negative = inhibition, hits mostly inhibitors; 360,000 tested, 3% active; AID 485364; purified TGR, DTNB reduction, TNB absorbance 405 nm; note: % is set by controls: 0 for no effect and ±100 for the full control effect; nearly all actives have a fitted effect of over 60% in size
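First, TGR (20 nM dispensed) and NADPH were mixed with compound. Second, a 15 min room-temperature incubation followed. Third, further NADPH and then DTNB were added to start the reaction. Finally, TNB absorbance was monitored kinetically.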
AmpC no deterg – AmpC beta-lactamase inhibition without detergent; AmpC nitrocefin hydrolysis, absorbance 480 nm, 0.0001% Triton; Potency, µM (series often up to 57.1 µM), for the others: at the top dose activity change, negative = inhibition, most hits filed as inhibitors; 330,000 tested, 0.52% active; AID 485341;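 note: plate controls were no compound for no effect and no enzyme for full effect; nearly all actives have a fitted effect of over 20% in size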
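AmpC (5.3 nM in the dispensed reagent) in 20 mM phosphate pH 7.0 with 0.01% (detergent screen) or 0.0001% Triton X-100 was preincubated with compounds for 15 min at room temperature. Nitrocefin was then added from an 800 uM solution, and hydrolysis was followed at 480 nm.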
* marks the source's active call; other numbers are inactive results; ? = inconclusive; · = no result given. Unless noted, calls come from the whole dose curve; as a rule, active = well fitted curve in the direction sought with a large enough effect; inconclusive = small, poorly fitted or top-dose-only effect, or another doubt; inactive = no such curve, though single readings can be large; an effect the other way counts as inactive or inconclusive. Potency is the fitted concentration of half-maximal effect.

SMILES	SARS PLpro yeast	Pf growth 96h	Pf growth 48h	AmpC inh detg	Sm TGR inh	AmpC no deterg
N=c1c(S(=O)(=O)c2ccc(Br)cc2)cc2c(=O)n3ccccc3nc2n1C1CCCC1	·	11.7µM*	10.4µM*	4.3%	-8.4%	-38.7%
COc1ccc(OC(=O)C(C)N2C(=O)c3ccccc3C2=O)cc1 (centres undefined)	-2.0%	29.9%	-1.9%	-15.1%	?	-17.4%
C/C(=N\NC(=O)c1cccnc1)c1cccc([N+](=O)[O-])c1	0.5%	?	8.3%	2.1%	6.9%	-16.3%
CC1CC(C)CN(CCCNC(=O)c2csc3c2CCCC3)C1 (centres undefined)	6.1%	50.2%	-29.2%	-7.7%	1.2%	-6.5%
COc1cccc(Cn2c(=O)n(CC3CCC(C(=O)NC(C)C)CC3)c(=O)c3sccc32)c1 (centres undefined)	·	·	·	0.2%	-1.4%	·
CCOC(=O)C1CCN(CC(=O)c2c(C)[nH]c3ccccc23)CC1	-1.8%	-12.8%	-11.7%	2.6%	35.5µM*	-16.1%
N#CCSc1nnc(C2CCCCC2)n1Cc1ccccc1	5.5%	3.29µM*	-15.1%	?	4.7%	-4.0%
CCCc1ccc2oc(C(=O)N(C)Cc3cnccn3)c(C)c2c1	3.8%	10.4µM*	2.1%	5.8%	?	-23.5%
O=C(C1=C[C@@H](c2ccc(C(F)(F)F)cc2)C[C@@H](OCCCCO)O1)N1CCN(Cc2ccc3c(c2)OCO3)CC1	0.0%	9.28µM*	?	7.1%	?	227.3%
COc1cc(OC)cc(N2C(=O)CSCC2=O)c1	0.3%	25.5%	2.62µM*	-1.8%	-8.1%	-14.4%
COc1ccc2c(c1)N(C)/C(=C/c1cccc[n+]1C)S2	-3.9%	?	0.37µM*	-2.9%	-5.5%	5.8%
Nc1c(C(=O)CSc2nncn2-c2ccccc2)c(=O)[nH]c(=O)n1C1CC1	6.7%	11.7µM*	?	6.6%	-20.6%	-5.1%
COc1ccc(N2CCN(C(=O)c3ccc(CS(=O)(=O)c4ccccc4C)o3)CC2)cc1	-1.1%	10.4µM*	13.4%	-6.2%	-23.3%	133.1%
Clc1cccc(Cl)c1C1Nc2cccc3cccc(c23)N1	-7.9%	5.8%	?	5.2%	3.16µM*	-29.6%
O=C(CCN1C(=O)/C(=C/c2ccccc2F)SC1=S)N[C@@H](CO)Cc1ccccc1	-3.2%	?	12.6%	-3.7%	-34.0%	-7.0%
Cc1cccc(N2C(=O)N3[C@@H]4c5ccccc5OC[C@@H]4[C@@H](c4ccccc4)[C@]3(C)C2=O)c1	-19.0%	11.7µM*	?	-15.7%	-21.5%	-3.8%
CN(CC(=O)Nc1ccc(N2CCOCC2)cc1)C(=O)CCNC(=O)c1ccccc1Cl	2.3%	26.0%	2.2%	-9.5%	-12.2%	-14.7%
N#Cc1cccc(NC(=O)CCNS(=O)(=O)c2ccc3c(c2)CCN3C(=O)C2CC2)c1	·	·	·	4.5%	-13.0%	·
CC(/C=N/n1c(-c2cccnc2)n[nH]c1=S)=C\c1ccco1	2.7%	0.0%	25.7%	-5.9%	39.8µM*	-39.0%
CCNC(=O)c1c(C)oc2ncn(C)c(=O)c12	·	·	·	-8.9%	-5.5%	·
Cc1cccc(N/N=C/c2ccc(C)s2)c1	-1.7%	?	?	2.5%	-14.5%	-40.4%
COc1ccc(C(=O)O)cc1Nc1nc2ccc(C)cc2n2cnnc12	·	·	·	-5.8%	-3.1%	·
O=C(CSc1ccc(-c2cccnc2)nn1)Nc1ccc(F)c(F)c1	4.9%	?	?	1.9%	5.7%	-28.0%
Cn1c(=O)n(CC(=O)O)c(=O)c2c1nc1n2CCCN1Cc1ccccc1	11.5%	?	50.9%	-5.8%	?	-23.9%
